Results: PubChem BioAssay (NCI)
This is part of a sample that, as a whole, favours compounds with a hit. Of some 83,000 tested, about 20% had one in any assay.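 A percent growth of 40 corresponds to 60% growth inhibition; 0 means no net growth; -100 means all cells died. Active threshold: below 10.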 A number with no mark means an inactive call. Activity calls are given as the source filed them.

Columns and labels:
Assay in all cases: NCI-60 one-dose screen, 48 h (100 = growth as untreated, 0 = no growth, -100 = all killed)
Conditions in all cases: 10 µM unless noted
SN12C renal = system: SN12C renal
UO-31 renal = system: UO-31 renal
TK-10 renal = system: TK-10 renal
ACHN renal = system: ACHN renal
CAKI-1 renal = system: CAKI-1 renal
A498 renal = system: A498 renal
CCRF-CEM leukemia = system: CCRF-CEM leukemia
MOLT-4 leukemia = system: MOLT-4 leukemia
EKVX NSCLC = system: EKVX NSCLC

SMILES | growth (SN12C renal) | growth (UO-31 renal) | growth (TK-10 renal) | growth (ACHN renal) | growth (CAKI-1 renal) | growth (A498 renal) | growth (CCRF-CEM leukemia) | growth (MOLT-4 leukemia) | growth (EKVX NSCLC)
CCOc1nc(-c2ccccc2)cc2c(O)c(C(=O)N/N=C/c3ccccc3)[nH]c(=O)c12 | 110% | 93.2% | 151% | 107% | 104% | 91.3% | 106% | 79.7% | 
CN1CCN(C(=O)c2ccc(NC(=O)c3cc4c(nn3)NCCN4Cc3cc(Cl)ccc3Cl)cc2)CC1 | 74.9% | 60.5% | 92.1% | 75.1% | 75.1% | 43.7% | 42% | 39.6% | 85.8%
Nc1nc(-c2ccc(Cl)cc2)nc2c1sc(=S)n2-c1ccccc1 | 53.2% | -38.4% (active) | 14.1% | -4.93% (active) | 42.3% | 26.3% | 85.4% | 82.8% | 40.7%
COC(CC(F)F)c1cn(S(=O)(=O)c2ccc(C)cc2)c2ccccc12 (configuration not stated) | 43.3% | 33.8% | 59.3% | 51% | 37.4% | 42.3% |  | 22.3% | 48.3%
CCN1C(=O)N(CC)C2C1NN=c1s/c(=C\c3ccccc3F)c(=O)n12 (configuration not stated) | 23.9% | 40.4% | 70.3% | 27.5% | 17.4% | 3.4% (active) | 8.85% (active) | 10.2% | 53%
Cc1nc2sc(C(=O)Nc3cccc4ccccc34)c(N)c2cc1C(O)c1ccccc1 (configuration not stated) | 12.7% | 33.4% | 52.6% | 24.4% | 29.5% | -13.7% (active) | 6.95% (active) | 6.27% (active) | 39.4%
Cc1[nH]c(=O)[nH]c(=O)c1Br | 98% | 105% | 114% | 104% | 92.9% | 103% | 107% | 94% | 106%
CC1=C2[C@@H](CC1)[C@]1(C)O[C@@](C(C)C)(C[C@H]1OC(=O)[C@H](C)O)[C@H]2OC(=O)/C=C/c1ccccc1 | 45.7% | 0.932% (active) | 90.1% | 8.57% (active) | 60.5% | -66.1% (active) | 85.8% | 62.8% | 66.1%
CCOC(=O)C1=C(c2ccccc2)N=C2SC=C(c3ccc(Cl)cc3)N2C1c1ccc(Cl)cc1 (configuration not stated) | 85.5% | 74.7% | 108% | 91.3% | 60.7% | 7.54% (active) | 79.3% | 31.5% | 69.9%
CCCCNCCCCCNc1cc(OC)cc2cccnc12 | 97.6% | 63.1% | 100% | 100% | 114% | 87.9% |  | 100% | 106%
COc1ccc(C2CC(c3ccc(Nc4nc(Nc5ccccc5)nc(Nc5ccccc5)n4)cc3)=NN2C(C)=O)cc1 (configuration not stated) | 95.7% | 78.3% | 104% | 100% | 105% | 95.5% | 88.6% | 71.2% | 132%
CCCCCCCCCCCCCCCCOCCCOP(=O)(O)C1CCCN(O)C1=O (configuration not stated) | 16.3% | 5.07% (active) | 33.1% | 10.5% | 16.6% | 1.39% (active) | 5.85% (active) | 7.18% (active) | 
COc1c(C(=O)Nc2ccc(C)c(Br)c2)ccc2ccccc12 | 96.8% | 85.5% | 103% | 104% | 71.9% | 91.2% | 91.3% | 73.7% | 66.3%
CCOC(=O)n1ccn(C)c1=S | 105% | 80.7% | 98.6% | 99.3% | 95.4% | 115% | 98% | 103% | 100%
CC1(C)CC(=O)C2=C(C1)N(c1ccc(OC(F)(F)F)cc1)C(N)=C(C#N)C2c1ccc(Br)cc1F (configuration not stated) | 58.7% | 70.3% | 119% | 41.1% | 50.3% | 31.4% | 85.6% | 63% | 82%
O=c1scc(-c2ccc(C(F)(F)F)cc2)s1 | 96.7% | 89.4% | 82.8% | 99.8% | 73% | 77.5% | 88.5% | 94.5% | 78.8%
CCOC(=O)c1cc2c(n1C)-c1nc(NC(C)=O)sc1CCC2 | 81.9% | 43.2% | 138% | 86.7% | 76.4% | 53.2% | 73.8% | 81.6% | 60.7%
COc1ccc(/C=C/C(=O)c2ccc(Nc3ccnc4cc(Cl)ccc34)cc2)cc1 | 97.8% | 90% |  | 98.8% | 85.1% | 115% | -52.1% (active) |  | 85.8%
Cc1ccc2c(Cn3cc(CSc4nc5ccccc5o4)nn3)cc(=O)oc2c1 | 102% | 91.1% | 122% | 103% | 100% | 90% |  | 108% | 

SMILES | growth (SN12C renal) | growth (UO-31 renal) | growth (TK-10 renal) | growth (ACHN renal) | growth (CAKI-1 renal) | growth (A498 renal) | growth (CCRF-CEM leukemia) | growth (MOLT-4 leukemia) | growth (EKVX NSCLC)
CC(C)(Sc1cc(C(C)(C)C)c(OC(=O)CCCC(=O)O)c(C(C)(C)C)c1)Sc1cc(C(C)(C)C)c(OC(=O)CCCC(=O)O)c(C(C)(C)C)c1 | 19.6% | 37.9% | 58.6% | 26.9% | 52.8% | 66.5% | 37.8% | 26.6% | 47.2%
C[PH+](c1nc2ccccc2nc1[PH+](C)C(C)(C)C)C(C)(C)C.C[PH+](c1nc2ccccc2nc1[PH+](C)C(C)(C)C)C(C)(C)C.[Au+].[Cl-] (configuration not stated) | -59.1% (active) | -90.9% (active) | -91.6% (active) | -97.1% (active) | -93.4% (active) |  | 12.2% | 8.3% (active) | -82.5% (active)
CN(C)c1ccc(-c2c(C#N)c(N)nn2C(=O)c2ccc(NC(=O)c3ccccn3)cc2)cc1 | 101% | 80.7% | 110% | 87.2% | 77.3% |  | 51.5% | 99.5% | 91.6%
Cc1cc(C(=O)O)c(C)n1-c1cccc(C(=O)O)c1 | 83.7% | 85.5% | 95.8% | -8.94% (active) | 13.8% | 93% | 108% | 62.9% | 98.5%
NC(Cc1ccc(O)c([N+](=O)[O-])c1)C(=O)O (configuration not stated) | 95.7% | 88.2% | 94.4% | 99.2% | 93.9% | 105% | 88.7% | 96% | 111%
CN(C)CCNC(=O)c1cc2c3cc(Cl)ccc3[nH]c2c2ncccc12 | 10.2% | 6.68% (active) | 42.8% | 10.2% | 23.8% | 26.7% | -13.2% (active) | -12.4% (active) | 22.1%
O=C(Nc1ccc(Oc2cccc(Cl)c2)c(Cl)c1)c1cnccn1 | 44.4% | 37.3% | 56.4% | 40% | 21.6% | 50.2% | 16.6% | 26.2% | 53.2%
S=c1sc2c(Cl)nc(-c3cccnc3)nc2n1-c1ccccc1 | 2% (active) | -85.6% (active) | 90.2% | -6.92% (active) | 73.9% | 92% | -31.7% (active) |  | 89.6%
O=S(=O)(NCCCNc1nccc(-c2c(-c3ccc(F)c(O)c3)nc3occn23)n1)c1ccc(Cl)cc1 | 59.5% | 36.4% | 103% | 56.3% | 41.7% | 84.9% | 47.9% | 48.9% | 65.6%
COc1ccc(Cc2cnc(NC(=O)c3cc(C)oc3C)s2)cc1 | 42.7% | 39.6% | 58% | 40.3% | 25.3% | 16.5% | 29.3% | 19.2% | 36.8%
C=CC(=O)N1CCN(c2cccc(Oc3nccc(Nc4nnc(-c5ccc(Br)cc5)s4)n3)c2)CC1 | 78.7% | 66.7% | 111% | 72.9% | 38.9% | 79.7% | 69.5% | 70.6% | 93.9%
Nc1c(C(=O)Nc2ccccc2F)sc2nc3c(cc12)CCCC3 | 40% | 46.9% | 60.9% | 50.7% | 57.4% | -0.37% (active) |  | 27% | 41.2%
COc1ccc(F)cc1/C=C/C(=O)/C=C(/C=C/c1cc(F)ccc1OC)OB(F)F | 8.78% (active) | -9.88% (active) | 32.9% | 2.25% (active) | 28.7% | 108% | -14.7% (active) | -16.5% (active) | 71.3%
O=C(CSc1nc2ccc([N+](=O)[O-])cc2[nH]1)Nc1ccc([N+](=O)[O-])cc1 | 9.04% (active) | 9.43% (active) | 31.8% | 21.4% | 12.7% | -6.66% (active) |  | 5.72% (active) | 20.3%
NC(=O)c1ccc(-c2c3ccccc3cc3c2ccc2ccccc23)cc1 | 72.9% | 57.5% | 70.2% | 57.2% | 61.7% | 70% | 37.8% |  | 67.7%
Cc1ccc(NC(=O)Cn2cc(CN3CCN(c4ccnc5cc(Cl)ccc45)CC3)nn2)cc1 | 93.9% | 62.7% |  | 81.1% | 73.1% | 88% | -31.6% (active) | -15.7% (active) | 80.7%
CSc1nc(N)c(NS(=O)(=O)c2ccc(C(C)=O)cc2)c(=O)[nH]1 | 101% | 100% | 119% | 108% | 90.1% | 105% | 109% |  | 97.2%
N#CC1=C(N)Oc2c(ccc3ccccc23)C1c1ccccc1 (configuration not stated) | 32.5% | 39.3% | 46.8% | 31.2% | 18.1% | 33.7% | 9.24% (active) | 14.6% | 41.9%
